In PubChem BioAssay (NCI):
About 79,000 compounds went through this panel and 15% of them were active in at least one assay; those are over-represented in the sample as a whole. Values without a mark were called inactive. Activity calls are given as the source filed them. Rule as the data show it: active = growth inhibition above about 70%; inactive = the rest.

Experiments:
[1] = NCI Yeast Anticancer Drug Screen. Data for the rad50 strain (AID 155);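 also: 0% = growth of vehicle-only cultures of the same strain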; details: S. cerevisiae rad50 strain growth inhibition; at 50.0 µM; active compounds read high
Summary of the method: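 Vehicle-treated cultures provide the reference for the growth inhibition reported for compound-exposed, repair-deficient yeast.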

[2] = NCI Yeast Anticancer Drug Screen. Data for the mec2-1 strain (AID 157); details: S. cerevisiae mec2-1 strain, at 50.0 µM, active compounds read high
Summary of the method: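 Yeast mec2-1 mutant treated with compound. Readout: growth inhibition vs vehicle controls.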

[3] = NCI Yeast Anticancer Drug Screen. Data for the sgs1 mgt1 strain (AID 161);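 also: 0% = growth of cultures given vehicle only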; details: S. cerevisiae sgs1 mgt1 strain, at 50.0 µM, active compounds read high
Summary of the method: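 Inhibition of yeast growth, normalised to vehicle-treated controls, is reported for a strain bearing genetic alterations in DNA damage repair.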

[4] = NCI Yeast Anticancer Drug Screen. Data for the cln2 rad14 strain (AID 165);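 also: 0% = growth equal to vehicle treated cultures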; details: S. cerevisiae cln2 rad14 strain, at 50.0 µM, active compounds read high
Summary of the method: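 cln2 rad14 yeast strain; compound exposure; growth inhibition read vs vehicle controls.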

[5] = NCI Yeast Anticancer Drug Screen. Data for the bub3 strain (AID 167); details: S. cerevisiae bub3 mutant strain, at 50.0 µM, active compounds read high
Summary of the method: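 Mutant yeast screening strain plus compound; vehicle-treated cultures serve as the 0% inhibition reference.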

[6] = NCI Yeast Anticancer Drug Screen. Data for the mlh1 rad18 strain (AID 175); details: S. cerevisiae mlh1 rad18 strain growth inhibition; at 50.0 µM; active compounds read high
Summary of the method: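 Yeast w/ defined DNA-repair lesions; compound exposure; growth vs vehicle controls → % inhibition.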

SMILES	growth inhibition [1]	growth inhibition [2] [%]	growth inhibition [3]	growth inhibition [4]	growth inhibition [5] [%]	growth inhibition [6]
Cc1[nH]c(=O)nc(N(CCO)/N=C/c2ccc(Cl)cc2)c1C(=O)Nc1ccc(Cl)cc1	6.7%	38.6	-18.1%	12.4%	-13.3	-36%
Oc1ccc(-c2nnc(-c3ccc(O)cc3)nn2)cc1	10.8%	17.4	21.1%	17.4%	23.2	10.9%
O=C(O)C1C2CCC(O2)C1C(=O)NCc1cccnc1 (configuration not stated)	23.1%	-3.8	-11.7%	-9.9%	-11	2.85%
O=[N+]([O-])c1ccc(N=Nc2c(O)[nH]c3ccc(Br)cc23)cc1	22.4%	-20.2	14.3%	10.8%	-15.4	15.3%
CC(C)CC(C)(CC(C)C)C(=O)O	9.95%	-7.75	7.8%	-1.5%	-1.3	11.8%
O=[N+]([O-])C1C2C=CC(C2)[C@H]1c1ccco1 (some centres not stated)	-7.85%	-15.2	-24.7%	20.2%	-14.8	-4.95%
CN(C)C=Nc1ccc2[nH]c3ccccc3c2c1	-25.4%	-13.1	-16.2%	14.3%	22.9	21.4%
COc1ccccc1Nc1nc(-c2ccc([N+](=O)[O-])o2)cs1	70.6% (active)	36.2	87.1% (active)	92.8% (active)	44	92.3% (active)
C=CC1(c2ccc3ccccc3c2)OCC(CC)(CC)CO1	-18.1%	7.15	-3.6%	-4.7%	7.75	21.5%
CC(=O)c1ccncc1	-38.2%	-0.7	6.65%	-27.4%	-1.6	20.6%
CC(=O)/C(C(=N)C(=O)c1ccccc1)=C(\C)O	-12.1%	22.5	3.5%	-16.6%	4.3	0.25%
CC(C)(C)c1cc(C2OC(N)=C(O)C2=O)cc(C(C)(C)C)c1O (configuration not stated)	13.4%	11.1	24.7%	13.8%	5.4	32.2%
O=C(CCCCCCCCC(=O)OCc1ccccc1)OCc1ccccc1	19.2%	2.55	3.85%	-24.2%	11.2	41%
CCOCCOCCOC(=O)c1ccccc1O	-6.75%	1.45	-4.4%	-14.5%	11.2	4.4%
O=C(N/N=C\C(F)(F)F)c1ccncc1	0.85%	-10.8	4.65%	-25%	1.5	24.1%
CCCCCCCCCc1ccc(COCC)cc1	-9.55%	11.9	7.05%	-16%	22.1	9.55%
COC(=O)C1CCC[P+]1(C)C (configuration not stated)	47.1%	41.7	45.8%	13.8%	56.5	38.5%
S=c1nn[nH]n1-c1cccc2ccccc12	4.7%	1.9	-4.65%	2.6%	-10.8	-3.8%
O=C1N(c2ccccc2)C2(O)C(=O)c3ccccc3C2(O)N1c1ccccc1 (configuration not stated)	-10%	-2.15	15.6%	16.5%	3.1	-4.5%
CCCCCCCCCCCCCCCCCCCCOC1OC(COC(C)=O)C(OC(C)=O)C(OC(C)=O)C1OC(C)=O (configuration not stated)	-21.3%	-14.2	-16.9%	12%	-5.7	-20.4%
CN(CN(C)/N=C/c1ccc(Cl)cc1)/N=C/c1ccc(Cl)cc1	1.05%	11.6	7.95%	12.8%	-4.8	10.1%

SMILES	growth inhibition [1]	growth inhibition [2] [%]	growth inhibition [3]	growth inhibition [4]	growth inhibition [5] [%]	growth inhibition [6]
C=C(C)COCc1ccc(C(C)(C)CC(C)(C)C)cc1	-14.6%	-10.3	-9.85%	-23.5%	-15.4	1.55%
CC(=O)N(C)Nc1ccccc1	2.45%	-10.7	17.9%	-7.4%	19.7	-17.6%
CC1(C)CO/C(=C/C(=O)c2ccccc2)N1C(=O)c1ccccc1	-4.6%	11.7	-6.15%	1.55%	4	-0.45%
Nc1nc(Cl)nc(Nc2ccc(-c3cc4ccc(-c5ncc[nH]5)cc4[nH]3)cc2)n1	15.5%	45.5	45.4%	31.7%	-3.6	62.6%
Oc1ccccc1/C=N\c1nccs1	10.7%	19.2	18.6%	12.4%	23.8	13.2%
N#Cc1ccc(OC(=O)Nc2ccccc2Cl)cc1	0.5%	-8.6	21.4%	26.4%	15.4	13.8%
O=C(O)CCCSc1ccc2ccccc2c1	48.5%	3.75	45.6%	24.9%	4.55	38.3%
CS(=O)(=O)OC1CCC2CCCC1(C(=O)O)C2 (configuration not stated)	2.4%	-6.6	-0.75%	-30%	-5.2	9.25%
O=C(O)COc1ccccc1-c1ccccc1	-34.4%	-13.7	-10.6%	-48.5%	1.55	-8.6%
CCOC1(OCC)C(=O)N(c2ccc(Cl)c(Cl)c2)C(=O)N1c1ccc(Cl)c(Cl)c1	39.2%	1.4	-5.6%	7.5%	-3.65	-0.45%
CC(=O)NC(C)NC(C)=O	-11.8%	-9.95	-13.8%	-86.5%	7.25	-5.35%
Nc1ccn(CCC(COCc2ccccc2)COCc2ccccc2)c(=O)n1	35.8%	-13.4	0.75%	-5.6%	-5.45	5.75%
O=S(=O)(O)CCc1ccccc1	1.9%	9.15	-10.9%	-7.5%	-21.1	-26.5%
CCOC(=O)C(CC(CC(C(=O)OCC)C(=O)OCC)=C(C)C)C(=O)OCC	36.1%	0.65	15%	-14.5%	24.2	15.4%
Cc1c(CCCl)c(Cl)n2c(nc3ccccc32)c1C#N	38.7%	20.8	39.4%	32.5%	22.8	57.1%
Nc1ncccc1C(=O)O	2.55%	-1.05	-2.8%	-12.1%	-0.35	-3.05%
CCOC(=O)CSc1cc(C)[o+]c(C)c1	4.6%	6.25	6.8%	15%	-6.4	-3.15%
CSc1c(C#N)c(N)nc2c(N=Nc3ccc(Cl)cc3)c(N)nn12	8.75%	3.65	-9.1%	-4.65%	-6.5	-58%
COc1ccc(/C(=N\O)C(c2ccc(OC)cc2)C(Cl)(Cl)Cl)cc1 (configuration not stated)	52.8%	38.9	38.9%	14.7%	16.6	44.9%
O=Cc1cccc(OC(=O)Nc2ccccc2)c1	39%	24.8	24.5%	-17.5%	17.1	0.95%
NC(=O)NC(c1ccc(O)cc1)c1cc2c(cc1O)OCO2 (configuration not stated)	-4%	1.9	-11.8%	-36.8%	5.75	-0.55%
